From PubChem BioAssay AID1030 (National Center for Advancing Translational Sciences (NCATS), 2008)
About 16,000 (7.3%) of roughly 220,000 compounds were called active. Inconclusive results (about 25%) are left out. The call rests on the fitted dose curve; in most records, active means well fitted inhibition curve with a large enough effect (not every such curve was filed as active); inconclusive means small, poorly fitted or top-dose-only effect, or another doubt; inactive means no such curve, though single readings can be large or run the other way. The entries come from a sample that favours actives as a whole. Where a call stands in place of a potency, no number is given. Peptide text beside a SMILES is read from it. * marks the point of attachment. OPac = O=C(CO*)c1ccccc1; Bz = O=C(c1ccccc1)*

target: Aldehyde dehydrogenase 1A1 (Homo sapiens) (UniProt P00352); test: qHTS Assay for Inhibitors of Aldehyde Dehydrogenase 1 (ALDH1A1); settings: Purified ALDH1A1, NADH fluorescence, propionaldehyde substrate; series mostly up to 75.3 µM
Potency means the concentration at half of the fitted maximal effect.

Chain of Aldehyde dehydrogenase 1A1 (Homo sapiens) (P00352 whole entry, looked up): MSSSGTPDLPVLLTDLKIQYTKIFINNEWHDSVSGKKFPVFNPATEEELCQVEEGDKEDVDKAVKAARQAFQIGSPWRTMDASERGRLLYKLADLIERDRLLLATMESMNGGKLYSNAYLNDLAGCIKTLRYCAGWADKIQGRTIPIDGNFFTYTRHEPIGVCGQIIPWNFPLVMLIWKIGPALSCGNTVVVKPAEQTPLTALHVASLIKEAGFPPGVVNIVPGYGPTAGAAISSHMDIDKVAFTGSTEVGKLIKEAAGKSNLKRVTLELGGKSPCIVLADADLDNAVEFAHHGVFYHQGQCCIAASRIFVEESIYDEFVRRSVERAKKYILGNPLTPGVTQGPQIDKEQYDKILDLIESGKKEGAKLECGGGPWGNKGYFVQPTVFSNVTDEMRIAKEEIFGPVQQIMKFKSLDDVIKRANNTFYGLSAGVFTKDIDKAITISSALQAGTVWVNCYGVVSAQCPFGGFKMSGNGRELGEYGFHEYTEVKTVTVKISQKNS

Row | Compound | Potency
1 | C/C=C(/C)C(=O)OC1Cc2c(ccc3ccc(=O)oc23)OC1(C)C (stereo not drawn) | inactive
2 | O=C(CSc1nc(-c2ccccc2)cs1)Nc1cccc([N+](=O)[O-])c1 | inactive
3 | Oc1ccccc1C=NC1CCCCC1N=Cc1ccccc1O (stereo not drawn) | inactive
4 | COc1ccc(-c2cc(C(=O)NCCCn3ccnc3)no2)cc1 | inactive
5 | COc1ccc(C2C(C(C)=O)=C(O)C(=O)N2Cc2cccnc2)cc1 (stereo not drawn) | inactive
6 | C=CCOC(=O)C1=C(C)NC(SCC(=O)OCC)=C(C#N)C1c1ccc(C)cc1 (stereo not drawn) | inactive
7 | CC(=O)c1cc(-c2ccccc2)n(CC(=O)NC2CCCCC2)c1C | inactive
8 | COc1ccc(-c2nc(SCC(=O)N3CCOCC3)n[nH]2)cc1 | inactive
9 | C[C@@H]1CC[C@]2(O[C@@H](CCO)C[C@H](O)[C@H]2O)O1 | inactive
10 | C=C(C)C1CC=C(C)/C(=N/NC(=O)CCCNc2cccc(C)c2)C1 (stereo not drawn) | inactive
11 | COCCn1c(C)cc(C(=O)CSc2ncnc3sc4c(c23)CCC4)c1C | inactive
12 | O=C(CSc1nncs1)NC1CCCc2ccccc21 (stereo not drawn) | inactive
13 | OC(COc1ccccc1)Cn1cc(Br)cn1 (stereo not drawn) | inactive
14 | CC(CC(=O)Nc1ccccc1)n1ccnc1 (stereo not drawn) | inactive
15 | COc1ccc(/C=N/NC(=O)c2cccc(C(F)(F)F)c2)cc1 | inactive
16 | Cc1ccc(C(=O)CNc2ccc(F)cc2)cc1 | 11.2 µM (active)
17 | CSc1ccccc1C(=O)NCc1ccccc1 | inactive
18 | CC1CC(C)(C)NC(=S)N1CCC(=O)N1CCN(Cc2ccccc2)CC1 (stereo not drawn) | inactive
19 | COc1ccc(Nc2cc(C)nc(-n3nc(C)cc3C)n2)cc1 | inactive
20 | CCOC(=O)NNC(=O)c1ccc(Cl)cc1 | inactive
21 | Cc1ccnc(NC(=O)Cn2ccc([N+](=O)[O-])n2)c1 | inactive
22 | COc1ccc(CCN(C(=O)COc2ccccc2)c2nc(-c3ccccc3)cs2)cc1OC | inactive
23 | COc1ccc(OC)c(C(=O)c2coc3ccc(OC)cc23)c1 | 14.1 µM (active)
24 | Cc1ccc(CNC(=O)CCNS(=O)(=O)c2ccc(Br)s2)cc1 | inactive
25 | COc1cc(C(=S)NCc2ccccc2)cc(Br)c1O | 1.78 µM (active)

Row | Compound | Potency
26 | COCCOC(=O)c1sc(=S)n(CCOC)c1N | 10 µM (active)
27 | NC(N)=Nc1nc2ccc(Br)cc2c(=O)[nH]1 | inactive
28 | CNC(=O)C(=O)N/N=C/c1ccccn1 | inactive
29 | S=c1[nH]nc(COc2ccccc2)n1-c1ccccc1 | inactive
30 | CCN(CC)S(=O)(=O)c1ccc(NC(=O)c2cccnc2Cl)c(NC(=O)c2cccnc2Cl)c1 | 7.08 µM (active)
31 | O=C(COC(=O)c1ccccc1C(=O)N1CCN(c2ccccc2)CC1)NCc1ccccc1 | inactive
32 | O=C(/C=C\NCC(=O)c1ccccc1)c1ccccc1 | 2.51 µM (active)
33 | CCOc1ccc(CN2CCN(Cc3ccc(C)o3)CC2CCO)cc1 (stereo not drawn) | inactive
34 | Cc1nnc(SCC(=O)N2c3ccccc3C(C)(c3ccc(Cl)cc3)CC2(C)C)s1 (stereo not drawn) | inactive
35 | C/C(=N\NC(=O)COc1c(C)cccc1C)c1cccs1 | inactive
36 | CCc1ccc(CN2C(=O)c3ccccc3C2C(=O)NCC2CCCO2)cc1 (stereo not drawn) | inactive
37 | CCCC(=O)Nc1ccccc1N1CCN(C(=O)c2ccccc2)CC1 | inactive
38 | CS(=O)(=O)c1ccc2nc(NC(=O)C3CCCCC3)sc2c1 | inactive
39 | O=C(c1ccco1)N1CCN(C(=O)c2ccc(COc3ccc(F)cc3)o2)CC1 | 28.2 µM (active)
40 | CCn1c(SCC(=O)Nc2nccs2)nnc1-c1ccco1 | inactive
41 | CC(NC(=O)C(=O)N/N=C/c1ccc(Cl)cc1)c1ccccc1 (stereo not drawn) | inactive
42 | Cc1cnc(NC(=O)CSc2nnc(-c3ccc(Cl)cc3Cl)n2N)s1 | 20 µM (active)
43 | CC(Oc1cccc(NC(=O)c2cccs2)c1)C(=O)c1ccccc1 (stereo not drawn) | inactive
44 | CC(/C=N/NC(=O)c1cc(-c2ccc3ccccc3c2)n[nH]1)=C\c1ccco1 | inactive
45 | COc1cc(C(=O)N[C@@H](C)C(=O)NCc2ccco2)cc(OC)c1OC | inactive
46 | CC1(C)Cc2cccc(OCC(=O)N3CCN(c4ccc([N+](=O)[O-])cc4)CC3)c2O1 | 10 µM (active)
47 | O=C1CCCCC(=O)c2ccccc2N1 | inactive
48 | CCOC(=O)N1CCN(CC(=O)c2c(C)[nH]c3ccccc23)CC1 | 11.2 µM (active)
49 | Cc1ccc(NC(=S)N(CCN2CCCCC2)Cc2ccco2)cc1C | inactive
50 | Cc1ccc(NC(=O)CSc2nnc(COc3ccccc3C)o2)cc1 | inactive

Row | Compound | Potency
51 | Cc1cc(C)n(-c2ccc(C(=O)O)cc2[N+](=O)[O-])n1 | inactive
52 | O=c1c2ccccc2oc2nc3n(c(=O)c12)CCCS3 | 25.1 µM (active)
53 | CCSc1nnc(NC(=O)c2ccc(C)cc2)s1 | inactive
54 | COc1ccc(Br)c2c1C(=O)CC2 | inactive
55 | O=C(/C=C/NCc1ccc(F)cc1)c1ccccc1 | inactive
56 | CC(C)CC(=O)NC(=S)Nc1cc(C(=O)O)ccc1Cl | inactive
57 | O=C(CNC(=O)c1ccccc1)NCC(=O)OCC(=O)c1ccccc1 (Bz-Gly-Gly-OPac) | inactive
58 | Cc1ccccc1CSc1nnc(-c2ccccc2)c(=O)[nH]1 | inactive
59 | C/C(CCc1ccccc1)=N\NC(=O)c1ccc(CN2CCOCC2)cc1 | 25.1 µM (active)
60 | O=C(C1CC1)N1N=C2CCCCC2C1(O)C(F)(F)F (stereo not drawn) | inactive
61 | O=C1CCC(=O)N1c1ccc(NCCc2ccccc2F)c([N+](=O)[O-])c1 | inactive
62 | Cc1ccc(S(=O)(=O)CCC(=O)OCc2ccccc2)cc1 | inactive
63 | O=C(NC(=S)Nc1cccc2c(O)cccc12)c1cccc(Br)c1 | 3.16 µM (active)
64 | NC(=O)COC(=O)/C=C/c1ccc2ccccc2n1 | inactive
65 | COc1ccc(NS(=O)(=O)c2cc(NC(=O)CC(=O)c3ccc([N+](=O)[O-])cc3)ccc2C)cc1 | inactive
66 | COc1cccc(NC(=O)CN(C)S(=O)(=O)c2ccc(C)cc2)c1 | inactive
67 | Cc1nc(CN2CCN(C(=O)CCc3nnc(Cc4c[nH]c5ccccc45)o3)CC2)cs1 | inactive
68 | CCOC(=O)C1(C)NC(c2ccco2)C2C(=O)N(c3ccccc3)C(=O)C21 (stereo not drawn) | inactive
69 | Nc1ccc(OCC(O)C[n+]2ccc(CCS(=O)(=O)[O-])cc2)cc1 (stereo not drawn) | inactive
70 | CCOC(=O)N1CCN(C(=O)Cc2ccc(-n3c(=S)[nH]c4ccccc4c3=O)cc2)CC1 | inactive
71 | O=C1[C@@H]2C(c3cccnc3)=NO[C@@H]2C(=O)N1c1ccc(Cl)cc1Cl | 3.55 µM (active)
72 | CC1CC(C)CN(CC(=O)Nc2ccc(S(N)(=O)=O)cc2)C1 (stereo not drawn) | 8.91 µM (active)
73 | CCOc1ccc(NC(=O)C2CCCN(C(=O)Nc3ccccc3)C2)cc1 (stereo not drawn) | inactive
